Assay outcomes deposited in PubChem BioAssay by Center for Chemical Genomics, University of Michigan.
Dicer inh: inhibitors of human Dicer processing of pre-microRNA; hit rate 6% among 47,000; cat-ELCCA pre-miR-21 Dicer processing, chemiluminescence; active compounds read high; z-score at 25 µM; Q9UPY3; AID 1347074; in the data active means z-score above about 3, passing the limit was not always enough;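 further: plate controls were vehicle for no effect and no enzyme for full effect; higher signal means more uncleaved substrate so more Dicer inhibition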
* hit, by the source's call. The entries come from a sample that favours hits as a whole.

SMILES	Dicer inh
O=C(OCC#Cc1cc(C(F)(F)F)cc(C(F)(F)F)c1)c1ccc([N+](=O)[O-])cc1	1.2
N#CCCN(CN1C(=O)c2ccccc2C1=O)C1CCCCC1	-0.62
COC(=O)c1ccc(C2c3c(oc4cc(C)c(C)cc4c3=O)C(=O)N2c2nccs2)cc1 (configuration not stated)	2.7
O=c1[nH]c2sc(-c3ccccc3)cc2c(=O)n1-c1ccccc1	2.1
CC12CCC(C1)C(C)(C)C2NC(=O)C1CCC1 (configuration not stated)	0.41
CCCCCCSc1nnc2c(n1)OC(C)Nc1ccccc1-2 (configuration not stated)	-1.4
CCN1CCN(C2=NC3(CCCCC3)C(C#N)C(=O)N2)CC1 (configuration not stated)	-0.51
CCOc1ccc(C(=O)Cn2c(C)[n+](C)c3ccccc32)cc1	-1.2
CS(=O)(=O)NCCc1ccncc1	0.42
O=c1cc(CSc2nc3ccccc3s2)[nH]c2[nH]n(-c3ccccc3)c(=O)c12	0.06
COc1ccc(-n2c(C)c([N+](=O)[O-])c3ccc(O)c(CN4CCCCC4)c32)cc1	3.5*
C=CCN1C(=O)C(O)(CC(=O)c2ccc(C)cc2C)c2ccccc21 (configuration not stated)	-1
CCOC(=O)c1cc(=O)n(C)c2c1c(=O)oc1ccccc12	-0.79
O=C(O)CC1(CC(=O)NCC2COc3ccccc3O2)CCCCC1 (configuration not stated)	-0.26
Cc1ccc(OC2=NS(=O)(=O)c3ccccc32)cc1	0.25
COc1ccc(-c2nc(-c3ccccn3)no2)cc1OC	1.2
O=C(O)c1coc2c1/C(=N/Nc1c(Cl)cc(Cl)cc1Cl)CCC2	3.8*
COC(=O)c1ccsc1NC(=O)CN1CCN(S(=O)(=O)c2ccc(C)cc2)CC1	1.4
CC(C)c1ccc(NC(=S)N=C(N)N)cc1	2.1
CCOC(=O)COc1nc(C)cc(C)c1C#N	-1.6
O=c1c(Cc2ccc(Cl)c(Cl)c2)c(-c2ccccc2)sc2ccccc12	-0.98
CCOC(=O)c1oc2ccccc2c1CSc1ccccn1	-0.38
CCOC(=S)Nc1cccc2ccccc12	-1.2
CCOc1ccccc1C1C(C(=O)OC2CCCCC2)=C(C)NC2=C1C(=O)CCC2 (configuration not stated)	1.7
CC(C)(C)NC(=S)N/N=C/c1coc2c(Cl)cc(Cl)cc2c1=O	4.8*
SMILES	Dicer inh
O=C(Nc1ccc2oc(-c3ccc(Br)cc3)nc2c1)c1cccnc1	0.51
O=C(Cn1nnc(-c2ccccc2Oc2ccc(Cl)cc2Cl)n1)NNC(=S)Nc1cc(Cl)cc(Cl)c1	6.3*
CCn1c[n+](CC(O)COC2CCCCC2)c2cc(C)c(C)cc21 (configuration not stated)	2.1
COc1ccc(S(=O)(=O)NCCNC(=O)N2CCOCC2)cc1	-0.42
O=c1c(=O)n2c(nn1CN1CCOCC1)sc1ccccc12	4.3*
Cc1c(Br)sc2sc(-c3ccnc(SCc4ccccc4)n3)c(C)c12	0.5
Nc1cc(=O)[nH]c(SCc2c(Cl)cccc2Cl)n1	-0.27
Cc1ccc(C2C3=C(Nc4c2c(=O)[nH]c(=O)n4C)c2ccccc2C3=O)cc1Cl (configuration not stated)	0.65
Cc1cc(C)n2c(SCC(C)C)nnc2n1	-0.03
COC(=O)c1sc(Br)c(Br)c1O	-0.72
C=CCNC(=O)C(=O)NCCc1c[nH]c2ccccc12	3.7*
Cc1ccc(C(=O)CSc2n[nH]c(-c3ccco3)n2)cc1C	-0.82
Cc1ccc(S(=O)(=O)N2CCCC3(CCCCC3)C2)cc1	0.92
O=C(Nc1cccc(-c2nc3cc(Cl)ccc3o2)c1)c1ccc([N+](=O)[O-])o1	2.5
Cc1cc(C)c(C#N)c(N2CCN(c3ccccc3)CC2)n1	3.2*
Fc1ccc2c(c1)-c1nc(C3CC3)ncc1CO2	0.74
NC(=O)c1sc(=S)n(-c2ccc(Cl)cc2)c1N	0.06
